Data published in PubChem BioAssay (EPA / NIEHS).
Active and inactive are the calls of the source. How the source made its calls: active means hit-call score of the fitted dose curve at least 0.9, where 1 is the maximum; inactive means score below 0.9.

Columns and labels:
[1] = read-out: Monokine induced gamma interferon (MIG), CXCL9 (gene 4283); test: BSK_hDFCGF_MIG: BioMAP Diversity Plus: hDFCGF Assay for Monokine induced gamma interferon (MIG) Biomarker Activity (AID 2283063); conditions: primary human foreskin fibroblasts; actives raise or lower the signal
How it was run: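 MIG signal, determined by ELISA, reflects 24 h chemical exposure of human skin primary fibroblasts. DMSO serves as negative control and baseline.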

[2] = read-out: Matrix Metallopeptidase 1 (MMP1), MMP1 (gene 4312); test: BSK_hDFCGF_MMP1: BioMAP Diversity Plus: hDFCGF Assay for Matrix Metallopeptidase 1 (MMP1) Biomarker Activity (AID 2283064); conditions: primary human foreskin fibroblasts; actives raise or lower the signal
How it was run: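 hDFCGF primary fibroblasts (human foreskin); chemical added; 24 h; MMP1 by ELISA; bidirectional fit vs DMSO.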

[3] = read-out: Intercellular Adhesion Molecule 1 (ICAM1), ICAM1 (gene 3383); test: BSK_KF3CT_ICAM1: BioMAP Diversity Plus: KF3CT Assay for Intercellular Adhesion Molecule 1 (ICAM1) Biomarker Activity (AID 2283067); conditions: primary human keratinocytes with fibroblasts; actives raise or lower the signal
How it was run: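 Dose the keratinocyte/fibroblast co-culture, wait 24 h, measure ICAM-1 by ELISA, then fit increases or decreases against DMSO. Cytotoxicity is checked in parallel cultures by SRB total-protein staining.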

[4] = read-out: Interferon-gamma inducible Protein 10 (IP10), CXCL10 (gene 3627); test: BSK_KF3CT_IP10: BioMAP Diversity Plus: KF3CT Assay for Interferon-gamma inducible Protein 10 (IP10) Biomarker Activity (AID 2283068); conditions: primary human keratinocytes with fibroblasts; actives raise or lower the signal
How it was run: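 Signal is secreted/surface IP-10 by ELISA in a human primary skin co-culture of keratinocytes and foreskin fibroblasts, taken 24 h post-dosing; DMSO served as negative control.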

[5] = BSK_KF3CT_SRB: Viability Assessment in the BioMAP Diversity Plus: KF3CT Assay (AID 2283069); conditions: primary human keratinocytes with fibroblasts;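 further: fitted for both signal gain and loss against DMSO baseline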
How it was run: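 Keratinocytes co-cultured with foreskin fibroblasts (human primary); chemical added, 24 h; fix 10% TCA, stain 0.1% SRB, A560. Bidirectional fit vs DMSO.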

[6] = read-out: Interleukin-1 alpha (IL1a), IL1A (gene 3552); test: BSK_KF3CT_IL1a: BioMAP Diversity Plus: KF3CT Assay for Interleukin-1 alpha (IL1a) Biomarker Activity (AID 2283070); conditions: primary human keratinocytes with fibroblasts; actives raise or lower the signal
How it was run: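 Chemicals were dosed onto co-cultured human keratinocytes and foreskin fibroblasts, IL-1a was quantified by ELISA at 24 h, and activity was fitted in both directions relative to DMSO controls.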

[7] = read-out: TIMP metallopeptidase inhibitor 2 (TIMP2), TIMP2 (gene 7077); test: BSK_KF3CT_TIMP2: BioMAP Diversity Plus: KF3CT Assay for TIMP metallopeptidase inhibitor 2 (TIMP2) Biomarker Activity (AID 2283071); conditions: primary human keratinocytes with fibroblasts; actives raise or lower the signal
How it was run: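 Human primary keratinocyte/foreskin fibroblast co-culture dosed with chemical and sampled at 24 h. TIMP-2 levels quantified by ELISA; bidirectional fitting against DMSO negative control as baseline.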

[8] = read-out: Transforming growth factor beta 1 (TGFb1), TGFB1 (gene 7040); test: BSK_KF3CT_TGFb1: BioMAP Diversity Plus: KF3CT Assay for Transforming growth factor beta 1 (TGFb1) Biomarker Activity (AID 2283072); conditions: primary human keratinocytes with fibroblasts; actives raise or lower the signal
How it was run: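 Human keratinocyte plus foreskin fibroblast primary co-culture, dosed with chemical for 24 h. TGF-b1 quantified by ELISA. Activity fitted bidirectionally against DMSO negative control as baseline.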

[9] = read-out: C-C motif chemokine 2 (Homo sapiens) (UniProt P13500); test: BSK_KF3CT_MCP1: BioMAP Diversity Plus: KF3CT Assay for Monocyte Chemoattractant Protein 1 (MCP1/CCL2) Biomarker Activity (AID 2283073); conditions: primary human keratinocytes with fibroblasts; actives raise or lower the signal
How it was run: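 Keratinocytes and foreskin fibroblasts were co-cultured, dosed with chemical, and sampled 24 h later. MCP-1 was quantified by ELISA, and the endpoint was analyzed with bidirectional fitting using DMSO as negative control.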

[10] = read-out: urokinase plasminogen activator (uPA), PLAU (gene 5328); test: BSK_KF3CT_uPA: BioMAP Diversity Plus: KF3CT Assay for urokinase plasminogen activator (uPA) Biomarker Activity (AID 2283075); conditions: primary human keratinocytes with fibroblasts; actives raise or lower the signal
How it was run: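 ELISA readout of uPA, analyzed for signal gain or loss relative to DMSO, from a human primary keratinocyte–foreskin fibroblast co-culture measured 24 h after chemical treatment.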

[11] = read-out: E-selectin (Homo sapiens) (UniProt P16581); test: BSK_LPS_Eselectin: BioMAP Diversity Plus: LPS Assay for Eselectin Biomarker Activity (AID 2283077); conditions: primary human HUVEC with PBMC; actives raise or lower the signal
How it was run: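 Signal of E-selectin, detected by ELISA, served as the endpoint; cells were umbilical vein endothelium with PBMC, read 24 h after treatment. DMSO defined baseline, and both increases and decreases were fitted.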

[12] = read-out: Interleukin-8 (IL8), CXCL8 (gene 3576); test: BSK_LPS_IL8: BioMAP Diversity Plus: LPS Assay for Interleukin-8 (IL8) Biomarker Activity (AID 2283078); conditions: primary human HUVEC with PBMC; actives raise or lower the signal
How it was run: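 Endothelial cells and PBMC from human donors are co-cultured, treated with chemicals and LPS, then assayed for IL-8 by ELISA after 24 h. Parallel SRB staining (0.1% SRB after 10% TCA fixation, 560 nm) flags cytotoxicity.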

[13] = BSK_LPS_SRB: Viability Assessment in the BioMAP Diversity Plus: LPS Assay (AID 2283079); conditions: primary human HUVEC with PBMC;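 further: total protein by sulforhodamine B absorbance as a cytotoxicity measure; measured one day after compound addition; fitted in both directions against DMSO so loss or gain of signal counts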
How it was run: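 Overt cytotoxicity was gauged by sulforhodamine B total-protein staining in a primary human vascular endothelial and mononuclear cell co-culture 24 h post-dosing. Activity was fitted in both directions relative to DMSO.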

[14] = read-out: Interleukin-1 alpha (IL1a), IL1A (gene 3552); test: BSK_LPS_IL1a: BioMAP Diversity Plus: LPS Assay for Interleukin-1 alpha (IL1a) Biomarker Activity (AID 2283080); conditions: primary human HUVEC with PBMC; actives raise or lower the signal
How it was run: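 Measured: IL-1 alpha via ELISA at 24 h in LPS-activated human umbilical vein endothelium–PBMC co-culture. Baseline: DMSO, bidirectional fitting.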

[15] = read-out: Monocyte Chemoattractant Protein-1 (MCP1), CCL2 (gene 6347); test: BSK_LPS_MCP1: BioMAP Diversity Plus: LPS Assay for Monocyte Chemoattractant Protein-1 (MCP1) Biomarker Activity (AID 2283081); conditions: primary human HUVEC with PBMC; actives raise or lower the signal
How it was run: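 LPS-stimulated HUVEC/PBMC co-culture; chemical, 24 h; MCP-1 by ELISA; bidirectional fit vs DMSO; cytotoxicity via SRB (0.1% stain, 10% TCA fix, 560 nm) in parallel wells.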

[16] = read-out: Plasminogen activator inhibitor-1 (PAI1), SERPINE1 (gene 5054); test: BSK_hDFCGF_PAI1: BioMAP Diversity Plus: hDFCGF Assay for Plasminogen activator inhibitor-1 (PAI1) Biomarker Activity (AID 2283066); conditions: primary human foreskin fibroblasts; actives raise or lower the signal
How it was run: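 Human foreskin fibroblasts in the hDFCGF system were dosed with compound for 24 h; PAI-1 was quantified by ELISA. Bidirectional curve fitting used DMSO as negative control and baseline.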

CD40, CD40 (gene 958) = test: BSK_LPS_CD40: BioMAP Diversity Plus: LPS Assay for CD40 Biomarker Activity (AID 2283076); conditions: primary human HUVEC with PBMC; actives raise or lower the signal
How it was run: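 CD40 signal, measured by ELISA, is fitted in both directions relative to DMSO vehicle. The system is an LPS-driven human vascular primary co-culture of endothelial cells and PBMC, sampled 24 h after compound addition.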

[17] = read-out: Vascular cell adhesion molecule 1 (VCAM1), VCAM1 (gene 7412); test: BSK_hDFCGF_VCAM1: BioMAP Diversity Plus: hDFCGF Assay for Vascular cell adhesion molecule 1 (VCAM1) Biomarker Activity (AID 2283065); conditions: primary human foreskin fibroblasts; actives raise or lower the signal
How it was run: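 Cells are dosed, cultured for 24 h, then VCAM-1 is quantified by ELISA; signal increases and decreases are both fitted relative to DMSO.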

[18] = read-out: Matrix Metallopeptidase 9 (MMP9), MMP9 (gene 4318); test: BSK_KF3CT_MMP9: BioMAP Diversity Plus: KF3CT Assay for Matrix Metallopeptidase 9 (MMP9) Biomarker Activity (AID 2283074); conditions: primary human keratinocytes with fibroblasts; actives raise or lower the signal
How it was run: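 Human keratinocyte/foreskin fibroblast co-culture; compound added; 24 h; MMP-9 by ELISA; bidirectional fit vs DMSO baseline.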

Measured: outcome

Chain of E-selectin (Homo sapiens) (P16581 whole entry, looked up): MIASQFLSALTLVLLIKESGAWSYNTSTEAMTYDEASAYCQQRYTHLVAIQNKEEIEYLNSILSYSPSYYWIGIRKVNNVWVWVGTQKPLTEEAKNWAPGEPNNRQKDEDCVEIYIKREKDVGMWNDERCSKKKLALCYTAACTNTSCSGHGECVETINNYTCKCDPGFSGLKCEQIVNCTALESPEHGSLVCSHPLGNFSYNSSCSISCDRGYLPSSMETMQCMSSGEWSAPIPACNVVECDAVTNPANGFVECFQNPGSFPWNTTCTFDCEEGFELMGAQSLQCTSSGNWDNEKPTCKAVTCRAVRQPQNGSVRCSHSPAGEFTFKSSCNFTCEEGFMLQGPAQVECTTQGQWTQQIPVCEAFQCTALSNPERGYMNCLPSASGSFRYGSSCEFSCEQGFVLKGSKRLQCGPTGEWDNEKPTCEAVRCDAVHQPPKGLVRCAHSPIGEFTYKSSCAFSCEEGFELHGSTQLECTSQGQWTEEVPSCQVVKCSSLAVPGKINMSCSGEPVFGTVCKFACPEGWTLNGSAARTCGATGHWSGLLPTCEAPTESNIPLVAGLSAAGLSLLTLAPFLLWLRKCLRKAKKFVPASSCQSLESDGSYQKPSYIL

Cc1nc(C)nc(N2C[C@@H](C)N(c3ccnc([C@@H](C)O)n3)[C@@H](C)C2)n1
not listed: [16] | CD40, CD40 (gene 958) | [17] | [18]
inactive: all other assays above

COc1ccc(C)cc1N
not listed: [17] | [18]
inactive: all other assays above

C[C@]12C=CC(=O)C=C1CC[C@@H]1[C@@H]2C(=O)C[C@@]2(C)[C@H]1CC[C@]2(O)C(=O)CO
not listed: [2]
inactive: all other assays above

Cc1ccc2ncccc2c1
not listed: [2] | [17]
inactive: all other assays above

C[Si]1(C)O[Si](C)(C)O[Si](C)(C)O[Si](C)(C)O1
not listed: CD40, CD40 (gene 958) | [17] | [18]
inactive: all other assays above

NS(=O)(=O)c1cc2c(cc1Cl)NCNS2(=O)=O
not listed: [2] | [13] | [16] | CD40, CD40 (gene 958) | [18]
inactive: all other assays above
